This passage reports growth results from PubChem BioAssay (NCI).

The panel holds about 83,000 compounds, 20% with a hit somewhere; the sample as a whole holds those more often.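 A percent growth of 40 corresponds to 60% growth inhibition; 0 means no net growth; -100 means all cells died. Active threshold: below 10.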 A number with no mark means an inactive call. Calls of active or inactive are those of the source.

In one assay the test system is NCI-H226 lung. The assay is described as follows: NCI-60 one-dose screen, 48 h (100 = growth as untreated, 0 = no growth, -100 = all killed). The note with it: 10 µM unless noted.
As to `Cc1cccc(Nc2nc3ccccc3nc2/C=C/c2ccc(F)cc2)c1`, the growth was 95.2%. Same read-out and setting: as for `Brc1ccc(N/N=C/c2c[nH]c3ccc(Br)cc23)nc1`, the figure is 3.09% (active); as for `C=C1CC[C@@H]2[C@]3(C)COC(c4cn[nH]c4-c4ccc(C)cc4)O[C@@H]3CC[C@@]2(C)[C@@H]1C/C=C1/C(=O)OCC1O` (some centres undefined), -65.3% (active); as for `O=C(Cn1c(/C=C/c2ccccc2)nc2ccccc2c1=O)Nc1ccc(Cl)cc1`, 30.2%. On the same count and under the same terms, under `CC1(C)CC[C@]2(C(=O)O)CC[C@]3(C)C(=CCC4[C@@]5(C)C[C@@H](O)[C@@H]6OC(c7ccccc7Br)OC[C@@]6(C)C5CC[C@]43C)C2C1` (some centres undefined) stands 26.7%. Same read-out and setting: as for `C=C1CCC2C3(C)COC(c4ccco4)OC3CCC2(C)C1CC(Sc1ccccc1)C1=CCOC1=O` (centres undefined), the figure is 31.5%.

A further assay deals with NCI-H322M lung. Described as above. The note with it: 10 µM unless noted.
With `Cc1ccc(NC(=O)CN2CCN(c3ncnc4c3cnn4-c3ccccc3)CC2)cc1`, the growth is 86.5%. The same measure, in the same setting: as for `COc1cc(OC)cc(C(=O)Nc2cccc(-c3cn(-c4ccc(S(N)(=O)=O)cc4)nn3)c2)c1`, the figure is 89.9%; as for `CCN(CC)c1ccc(/C=N/Nc2nc(-c3ccc(Br)cc3)cs2)c(O)c1`, 96.9%. With `Cn1cc(-c2cc(N)n3nc(-c4c[nH]c5ccccc45)cc3n2)c2cc(Br)cnc21`, the growth is -50.8% (active). `C#C[C@]1(O)CC[C@H]2[C@@H]3CC=C4c5sc(-c6ccc(O)c(O)c6)nc5CC[C@]4(C)[C@H]3CC[C@@]21C`: the growth is -79.6% (active).

For the compound `CN(C)CCOc1ccc(C(=O)C2[C@H](c3ccc(Cl)cc3)[C@@H](c3ccccc3)NC23C(=O)Nc2ccccc23)cc1` (some centres undefined), the growth is 82.5%. As for `CC(C)(C)OC(=O)/C=C/c1cccc2c1C(=O)NC(C)(c1cc3cc(Cl)ccc3oc1=O)N2` (centres undefined), the growth was 60.9%. On the same count and under the same terms, as for `CCOC(=O)/C=C/c1cccc2c1C(=O)NC(C)(c1cc3cc(Cl)ccc3oc1=O)N2` (centres undefined), the figure is 56.4%; as for `N=C1N=C(SCc2nc3ccccc3[nH]2)NC(=O)/C1=C/c1ccc(Cl)cc1`, 103%; as for `COc1cc(-c2cc(-c3cccc(OCC(=O)O)c3)[nH]c(=O)c2C#N)cc(OC)c1OC`, 91%.

`Cc1cccc(-c2nc(Nc3ccc(C)c(S(N)(=O)=O)c3)c3ccccc3n2)c1`: the growth is 34%. For `Cn1cc(-c2cc(N)n3nc(-c4cn(C)c5ccccc45)cc3n2)c2cc(Br)ccc21`, the growth is 7.11% (active). In the case of `CC12CC[C@@H]3[C@]4(C)COC(c5cn[nH]c5-c5cccc(Cl)c5)O[C@@H]4CC[C@@]3(C)[C@@H]1CC(C1=CCOC1=O)O2` (some centres undefined), the growth was 52.1%.

`O=C(NN1C(=O)/C(=C/C=C/c2ccc([N+](=O)[O-])o2)SC1=S)c1ccc(Cl)cc1`: the growth is -100% (active).

For the compound `COc1ccc(NC(=O)Cn2c3c(sc2=O)[C@H]2[C@@H](O)[C@@H](O)[C@H](O)[C@@H]2CS3)cc1`, the growth was 101%. On the same count and under the same terms, under `CC1(C)CC[C@]2(C(=O)O)CC[C@]3(C)C(=CCC4[C@@]5(C)C[C@@H](O)[C@@H]6OC(c7ccco7)OC[C@@]6(C)C5CC[C@]43C)C2C1` (some centres undefined) stands 30.1%; under `CCCCCCCCOc1cccc(S(=O)(=O)Nc2ccc(C)cc2C(=O)O)c1`, 94.5%; under `Nc1nnc(-c2c[nH]c3ccc(Br)cc23)c(-c2c[nH]c3ncc(Br)cc23)n1`, 53.5%. Still for that read-out and setting: under `CCCn1cc(-c2nc(Nc3ccc(C(=O)NCCCCNc4cccc5c4C(=O)N(C4CCC(=O)NC4=O)C5=O)cc3)nc3[nH]ccc23)cn1` (centres undefined) stands 7.64% (active); under `CCOC(=O)C1=C(N)N(c2ccccc2)C2=C(C(=O)CC(C)(C)C2)C1c1ccccc1Cl` (centres undefined), 82.2%. Consider `Cc1ccc(-c2nc(C#N)c(S(=O)(=O)N3CCN(S(=O)(=O)c4ccc(Cl)cc4)CC3)o2)cc1`, for which the growth was 97.1%. Consider `O=c1[nH]c2ccc(Cl)cc2cc1CSc1nccc(-c2ccc(Cl)cc2)n1`, for which the growth is 56.8%.

With `C=C1CC[C@@H]2[C@]3(C)COC(c4ccccc4)O[C@@H]3CC[C@@]2(C)[C@@H]1C/C=C1/C(=O)OCC1OC(C)=O` (some centres undefined), the growth is 62.1%.

Turning to `Cc1cccc(Nc2nc3ccccc3nc2/C=C/c2ccc(F)cc2)c1`, the growth is 95.5%.

Regarding `Brc1ccc(N/N=C/c2c[nH]c3ccc(Br)cc23)nc1`, the growth was 17.6%. Still for that read-out and setting: as for `O=C(Cn1c(/C=C/c2ccccc2)nc2ccccc2c1=O)Nc1ccc(Cl)cc1`, the figure is 74.8%.

Turning to `CC1(C)CC[C@]2(C(=O)O)CC[C@]3(C)C(=CCC4[C@@]5(C)C[C@@H](O)[C@@H]6OC(c7ccccc7Br)OC[C@@]6(C)C5CC[C@]43C)C2C1` (some centres undefined), the growth was 21.2%. On the same count and under the same terms, as for `C=C1CCC2C3(C)COC(c4ccco4)OC3CCC2(C)C1CC(Sc1ccccc1)C1=CCOC1=O` (centres undefined), the figure is 92.2%.
